We go through 34 compounds from PubChem BioAssay (Tox21).

Results filed as inconclusive are left out. Where a call stands in place of a potency, no number is given. Activity calls are given as the source filed them. Unless noted, calls come from the whole dose curve; as a rule, active = well fitted curve in the direction sought with a large enough effect in the repeat runs; inconclusive = weak or mixed curves; inactive = no such curve, though single readings can be large; an effect the other way counts as inactive or inconclusive.

The target in one assay is Androgen receptor (Homo sapiens) (UniProt P10275). Put plainly: qHTS assay to identify small molecule antagonists of the androgen receptor (AR) signaling pathway (AID 743035; active = well fitted inhibition curve with a large enough effect in the signal ratio in the repeat runs, not every such curve was filed as active; the % refers to the signal ratio). Particulars: HEK293 AR-UAS-bla, R1881-stimulated, beta-lactamase FRET, 16 h; series mostly up to 58.5 µM. The essentials: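 Fluorescence from a beta-lactamase FRET substrate (LiveBLAzer B/G, 2 h, room temperature) measured inhibition of R1881-stimulated signaling in GeneBLAzer AR-UAS-bla HEK293 cells exposed to compound for 16 h at 37C.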
Sequence of Androgen receptor (Homo sapiens) (P10275 whole entry, looked up): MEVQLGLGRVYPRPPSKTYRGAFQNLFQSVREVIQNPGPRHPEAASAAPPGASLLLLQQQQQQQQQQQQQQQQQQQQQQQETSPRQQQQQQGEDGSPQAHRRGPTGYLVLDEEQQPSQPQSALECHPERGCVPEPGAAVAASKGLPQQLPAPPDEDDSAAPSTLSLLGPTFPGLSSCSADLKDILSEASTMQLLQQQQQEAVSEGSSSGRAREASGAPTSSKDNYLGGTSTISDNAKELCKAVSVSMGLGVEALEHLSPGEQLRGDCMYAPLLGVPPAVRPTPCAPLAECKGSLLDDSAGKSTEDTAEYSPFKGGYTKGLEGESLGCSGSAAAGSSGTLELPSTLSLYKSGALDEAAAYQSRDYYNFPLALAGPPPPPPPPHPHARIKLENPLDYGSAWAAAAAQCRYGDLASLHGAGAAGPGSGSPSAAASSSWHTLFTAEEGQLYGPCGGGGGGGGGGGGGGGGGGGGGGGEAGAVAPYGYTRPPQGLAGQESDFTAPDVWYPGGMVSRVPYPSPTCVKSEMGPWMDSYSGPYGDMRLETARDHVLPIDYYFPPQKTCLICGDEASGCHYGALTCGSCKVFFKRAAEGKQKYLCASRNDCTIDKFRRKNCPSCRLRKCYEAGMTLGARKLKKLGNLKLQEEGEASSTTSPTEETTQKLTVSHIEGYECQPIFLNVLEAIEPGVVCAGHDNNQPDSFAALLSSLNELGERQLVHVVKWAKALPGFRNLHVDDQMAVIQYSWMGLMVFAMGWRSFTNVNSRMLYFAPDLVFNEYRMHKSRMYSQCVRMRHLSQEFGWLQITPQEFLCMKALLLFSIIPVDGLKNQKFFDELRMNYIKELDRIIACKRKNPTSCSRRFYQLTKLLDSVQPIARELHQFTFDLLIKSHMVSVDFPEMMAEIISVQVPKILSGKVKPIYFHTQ
For the compound `CC(C)(O)c1ccccc1CC[C@@H](SCC1(CC(=O)O)CC1)c1cccc(/C=C/c2ccc3ccc(Cl)cc3n2)c1`, the Potency result is “inactive”.

With `CC(=O)Nc1ccc(N)cc1`, the Potency result was “inactive”.

`C=CC(=C)CCCC(C)(C)OC(C)=O`: the Potency result was “inactive”.

On to `ON(Cc1ccccc1)Cc1ccccc1`, for which the Potency result is “inactive”.

As to `CC(=O)OCC(=O)[C@H]1CC[C@H]2[C@@H]3CCC4=CC(=O)CC[C@]4(C)[C@H]3CC[C@]12C`, the Potency result is “inactive”.

A further assay has the same target. Nature of the assay: qHTS assay to identify small molecule agonists of the androgen receptor (AR) signaling pathway (AID 743036; active = well fitted activation curve with a large enough effect in the signal ratio in the repeat runs, with a control signal flat, not every such curve was filed as active; the % refers to the signal ratio; note: potency is the fitted concentration of half-maximal effect). Particulars: HEK293 AR-UAS-bla GripTite, beta-lactamase FRET ratio, 16 h; series mostly up to 62.4 µM. The essentials: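 AR-bla HEK293 cells, 2,000/well; 4 h preincubation 37C/5% CO2; compound (DMSO) 16 h at 37C; LiveBLAzer B/G FRET substrate 2 h RT; fluorescence intensity read-out.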
On the technique in general: Quantitative high-throughput screening tests each substance at several concentrations.
For `CC(=O)Nc1ccc(N)cc1`, the Potency entry is “inactive”.

In the case of `C=CC(=C)CCCC(C)(C)OC(C)=O`, the Potency entry was “inactive”.

For the compound `ON(Cc1ccccc1)Cc1ccccc1`, the Potency result was “inactive”.

On to `CC(=O)OCC(=O)[C@H]1CC[C@H]2[C@@H]3CCC4=CC(=O)CC[C@]4(C)[C@H]3CC[C@]12C`, for which the Potency is 0.0301 µM (active).

Another assay shares this target. Nature of the assay: qHTS assay to identify small molecule agonists of the androgen receptor (AR) signaling pathway using the MDA cell line (AID 743040; note: nearly all actives have a fitted effect of over 20% in size; note: potency is the fitted concentration of half-maximal effect). Particulars: MDA-kb2 AR-luc cells, MMTV luciferase, 16 h; series mostly up to 70.3 µM. The essentials: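 After a 5 h incubation at 37C and 0% CO2, MDA-kb2 reporter cells were dosed with compounds in DMSO and kept 16 h under the same conditions. Luciferase activity was then read as luminescence with ONE-Glo.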
For `Cc1ccc(Nc2nccc(N(C)c3ccc4c(C)n(C)nc4c3)n2)cc1S(N)(=O)=O`, the Potency result is “inactive”.

Take `CC(C)(O)c1ccccc1CC[C@@H](SCC1(CC(=O)O)CC1)c1cccc(/C=C/c2ccc3ccc(Cl)cc3n2)c1`: the Potency entry is “inactive”.

`CC1=NN(c2ccc(C(=O)O)cc2)C(=O)C1`: the Potency entry is “inactive”.

`O=C(N/N=C/c1ccc([N+](=O)[O-])o1)c1ccc(O)cc1`: the Potency entry was “inactive”.

With `CC(=O)Nc1ccc(N)cc1`, the Potency result was “inactive”.

As to `C=CC(=C)CCCC(C)(C)OC(C)=O`, the Potency result was “inactive”.

In the case of `ON(Cc1ccccc1)Cc1ccccc1`, the Potency entry was “inactive”.

Turning to `CC(=O)OCC(=O)[C@H]1CC[C@H]2[C@@H]3CCC4=CC(=O)CC[C@]4(C)[C@H]3CC[C@]12C`, the Potency is 9.44 µM (active).

For `Fc1ccccc1[C@@H](F)COC1CCC(Nc2ncnc3[nH]ncc23)CC1` (some centres not stated), the Potency result was “inactive”.

System in a further assay: not listed separately
Put plainly: qHTS assay to identify small molecule antagonists of the androgen receptor (AR) signaling pathway using the MDA cell line - cell viability counter screen (AID 743041; note: nearly all actives have a fitted effect of over 45% in size; note: potency is the fitted concentration of half-maximal effect). Particulars: MDA-kb2 viability, CellTiter-Fluor, 16 h, cells co-treated with R1881 androgen agonist; series mostly up to 70.3 µM. The essentials: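 R1881-driven MDA-kb2 AR-luc cells, 3,000/well, were dosed with library compounds for 16 h; cell health came from CellTiter-Fluor fluorescence in the reporter wells.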
Turning to `CC(=N\O)/C(C)=N/O`, the Potency entry is “inactive”.

As for `O=C(CS)OCCOC(=O)CS`, the Potency entry is “inactive”.

As for `Cc1ccccc1N1C(=O)c2cc(S(N)(=O)=O)c(Cl)cc2NC1C` (configuration not stated), the Potency entry was “inactive”.

As for `O=C(Nc1ccccc1)Nc1ccccc1`, the Potency result is “inactive”.

Regarding `CC(CCc1ccc2c(c1)OCO2)NN` (configuration not stated), the Potency result was “inactive”.

Take `CCCCCC=CCC=CCCCCCCCC(=O)OCC`: the Potency result is “inactive”.

In the case of `CC(C)(O)c1ccccc1CC[C@@H](SCC1(CC(=O)O)CC1)c1cccc(/C=C/c2ccc3ccc(Cl)cc3n2)c1`, the Potency result is “inactive”.

With `CC1=NN(c2ccc(C(=O)O)cc2)C(=O)C1`, the Potency result is “inactive”.

Take `O=C(O)c1snc(Cl)c1Cl`: the Potency result is “inactive”.

Consider `C[N+]1(C)CCC(=C(c2ccccc2)c2ccccc2)CC1`, for which the Potency result was “inactive”.

As for `CCCOc1ccc(S(=O)(=O)N2CCN(CC)CC2)cc1-c1nc2c(CC)n(Cc3ccccn3)nc2c(=O)[nH]1`, the Potency entry is “inactive”.

In the case of `Nc1ccc(C(=O)OCCCOC(=O)c2ccc(N)cc2)cc1`, the Potency result was “inactive”.

On to `CC(=O)Nc1ccc(N)cc1`, for which the Potency result was “inactive”.

As to `C[C@@H]1C[C@H]2[C@@H]3CCC4=CC(=O)C=C[C@]4(C)[C@@]3(F)[C@@H](O)C[C@]2(C)[C@@]1(O)C(=O)CO`, the Potency result was “inactive”.

`c1ccc(COCc2ccccc2)cc1`: the Potency result is “inactive”.

For `CC1(C)O[C@@H]2C[C@H]3[C@@H]4CCC5=CC(=O)C=C[C@]5(C)[C@H]4[C@@H](O)C[C@]3(C)[C@]2(C(=O)CO)O1`, the Potency result is “inactive”.

`CC(C)C(OC(=O)c1ccccc1)C(C)(C)COC(=O)c1ccccc1` (configuration not stated): the Potency result was “inactive”.

With `ON(Cc1ccccc1)Cc1ccccc1`, the Potency result is “inactive”.

On to `CC(=O)OCC(=O)[C@H]1CC[C@H]2[C@@H]3CCC4=CC(=O)CC[C@]4(C)[C@H]3CC[C@]12C`, for which the Potency entry was “inactive”.

As for `CCCCCCCCCCCC[N+](C)(C)CCCS(=O)(=O)[O-]`, the Potency entry is “inactive”.

Regarding `COCCOC`, the Potency result was “inactive”.

As for `CC(C)(C)C(=O)O`, the Potency entry is “inactive”.

In the case of `Fc1c(F)c(F)c(Br)c(F)c1F`, the Potency entry was “inactive”.

As to `CCC(C)=O`, the Potency result was “inactive”.

Turning to `CC1CC(=O)NN=C1c1ccc(NCC(C)(C)NCC(O)COc2cc(Cl)ccc2C#N)cc1` (configuration not stated), the Potency entry is “inactive”.

Take `CC(N)CN` (configuration not stated): the Potency entry was “inactive”.

`CCCCOC(=O)CCS`: the Potency result is “inactive”.

For the compound `CC[C@@H]([C@H](C)O)n1ncn(-c2ccc(N3CCN(c4ccc(OC[C@@H]5CO[C@@](Cn6cncn6)(c6ccc(F)cc6F)C5)cc4)CC3)cc2)c1=O`, the Potency result was “inactive”.

In the case of `Cc1cc(S(=O)(=O)O)ccc1N=Nc1c(O)ccc2ccccc12`, the Potency was 30.6 µM (active).

For the compound `CCCCC(=O)O[C@]1(C(=O)CO)CC[C@H]2[C@@H]3CCC4=CC(=O)CC[C@]4(C)[C@H]3[C@@H](O)C[C@@]21C`, the Potency result is “inactive”.

In the next assay the target is Androgen receptor (Homo sapiens) (UniProt P10275). Put plainly: qHTS assay to identify small molecule antagonists of the androgen receptor (AR) signaling pathway using the MDA cell line (AID 743042; note: nearly all actives have a fitted effect of over 55% in size; note: potency is the fitted concentration of half-maximal effect). Particulars: MDA-kb2 AR-luc, MMTV luciferase, R1881 antagonist, 16 h; series mostly up to 70.3 µM. The essentials:
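Antagonist mode: compounds plus R1881 agonist added to MDA-kb2 AR-luc cells, incubated 16 h at 37C. Luciferase reporter luminescence quantified, with multiplexed CellTiter-Fluor readout for cell viability.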
As to `Cc1ccc(Nc2nccc(N(C)c3ccc4c(C)n(C)nc4c3)n2)cc1S(N)(=O)=O`, the Potency is 11.9 µM (active).

`CC(C)(O)c1ccccc1CC[C@@H](SCC1(CC(=O)O)CC1)c1cccc(/C=C/c2ccc3ccc(Cl)cc3n2)c1`: the Potency entry is “inactive”.

In the case of `CC1=NN(c2ccc(C(=O)O)cc2)C(=O)C1`, the Potency entry is “inactive”.

As for `O=C(N/N=C/c1ccc([N+](=O)[O-])o1)c1ccc(O)cc1`, the Potency is 4.52 µM (active).

With `CC(=O)Nc1ccc(N)cc1`, the Potency result was “inactive”.

Regarding `C=CC(=C)CCCC(C)(C)OC(C)=O`, the Potency entry was “inactive”.

Consider `ON(Cc1ccccc1)Cc1ccccc1`, for which the Potency entry is “inactive”.

Consider `CC(=O)OCC(=O)[C@H]1CC[C@H]2[C@@H]3CCC4=CC(=O)CC[C@]4(C)[C@H]3CC[C@]12C`, for which the Potency result was “inactive”.

For `Fc1ccccc1[C@@H](F)COC1CCC(Nc2ncnc3[nH]ncc23)CC1` (some centres not stated), the Potency was 19.3 µM (active).
